Data as given in PubChem BioAssay AID504339 (National Center for Advancing Translational Sciences (NCATS), 2011).
The whole screen tested about 390,000 compounds, of which about 17,000 (4.4%) were called active. A call without a number means that no potency is given here. About 8% were inconclusive and are not listed. The sample holds actives, similar compounds and a random draw of the others, so the mix is not that of the screen. Calls come from the whole dose curve; as a rule, active = well fitted inhibition curve with a large enough effect; inconclusive = small, poorly fitted or top-dose-only effect; inactive = no such curve, though single readings can be large or run the other way.

Molecular target: Lysine-specific demethylase 4A (Homo sapiens) (UniProt O75164)
Sequence (O75164 whole entry, looked up, the tested form may be a part): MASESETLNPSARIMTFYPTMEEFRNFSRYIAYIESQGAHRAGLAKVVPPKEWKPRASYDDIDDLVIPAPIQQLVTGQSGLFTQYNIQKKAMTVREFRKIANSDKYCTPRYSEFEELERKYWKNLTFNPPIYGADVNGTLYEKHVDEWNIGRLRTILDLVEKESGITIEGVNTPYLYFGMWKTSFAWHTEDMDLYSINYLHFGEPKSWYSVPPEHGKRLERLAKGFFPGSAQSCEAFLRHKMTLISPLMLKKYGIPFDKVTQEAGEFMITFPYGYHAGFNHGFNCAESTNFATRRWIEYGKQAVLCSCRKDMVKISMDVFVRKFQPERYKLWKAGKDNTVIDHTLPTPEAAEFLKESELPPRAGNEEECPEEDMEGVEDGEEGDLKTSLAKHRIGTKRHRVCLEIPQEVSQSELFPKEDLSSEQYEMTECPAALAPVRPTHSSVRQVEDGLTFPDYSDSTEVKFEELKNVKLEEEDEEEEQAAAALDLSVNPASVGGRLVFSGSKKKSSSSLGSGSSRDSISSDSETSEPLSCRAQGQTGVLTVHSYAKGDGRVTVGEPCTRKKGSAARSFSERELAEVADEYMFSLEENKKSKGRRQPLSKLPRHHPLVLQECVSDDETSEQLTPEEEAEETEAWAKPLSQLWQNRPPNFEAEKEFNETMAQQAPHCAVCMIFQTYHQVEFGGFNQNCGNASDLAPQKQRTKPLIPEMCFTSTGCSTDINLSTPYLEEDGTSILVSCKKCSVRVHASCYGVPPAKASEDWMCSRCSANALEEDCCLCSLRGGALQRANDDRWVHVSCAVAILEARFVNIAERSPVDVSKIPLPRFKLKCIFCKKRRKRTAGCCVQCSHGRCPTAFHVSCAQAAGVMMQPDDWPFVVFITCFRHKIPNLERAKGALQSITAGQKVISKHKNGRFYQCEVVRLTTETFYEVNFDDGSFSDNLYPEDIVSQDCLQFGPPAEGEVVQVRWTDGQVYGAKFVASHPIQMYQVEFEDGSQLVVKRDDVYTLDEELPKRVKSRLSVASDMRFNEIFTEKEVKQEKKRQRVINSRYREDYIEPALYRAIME
Assay: qHTS Assay for Inhibitors of JMJD2A-Tudor Domain; note: nearly all actives have a fitted effect of over 50% in size
Conditions: AlphaScreen JMJD2A-Tudor / H3K4me3 peptide binding; series mostly up to 114 µM
Potency is the fitted concentration of half-maximal effect.

Structure (SMILES) | Potency
O=S(=O)(N/N=C\c1cccn1-c1ccccc1)c1ccc2ccccc2c1 | 50.1 µM (active)
COCCCNC(=S)NC(=O)c1ccc([N+](=O)[O-])cc1 | inactive
CCOC(=O)C1=C(CN2CCc3ccccc32)NC(=O)NC1c1cc(C)ccc1C (stereo not given) | inactive
CCC1CCCCN1Cc1c(O)ccc2c(=O)c(Oc3ccccc3Cl)c(C(F)(F)F)oc12 (stereo not given) | inactive
COc1ccccc1NC(=S)N1CCN(C(c2ccccc2)c2ccccc2)CC1 | inactive
COC(=O)c1ccc(NC(=O)c2cc(S(=O)(=O)N3CCC(C)CC3)cn2C)cc1 | inactive
COc1c(Cl)cc(C(=O)N(Cc2ccccc2F)C2CCS(=O)(=O)C2)cc1Cl (stereo not given) | inactive
O=C(CNC(=O)c1ccccc1)OC(C(=O)Nc1cc([N+](=O)[O-])ccc1F)c1ccccc1 (stereo not given) | inactive
CC1(C)CCc2cc(S(=O)(=O)N3CCN(c4nc(-c5cccs5)nc5ccccc45)CC3)ccc2O1 | inactive
COc1ccc(-c2cc(C(=O)N3CCN(Cc4ccc5c(c4)OCO5)CC3)on2)cc1OC | 20 µM (active)
CC1CCN(CC(=O)Nc2nccs2)CC1 | inactive
O=[N+]([O-])c1ccc(N2CCN(c3ccc(O)cc3)CC2)c(Cl)c1 | 44.7 µM (active)
Cc1ccc(-c2cc(C(=O)Oc3ccccc3Cl)no2)cc1C | inactive
O=C(Nc1ccc2nc(SCCOc3ccccc3Cl)sc2c1)c1ccco1 | inactive
Cc1csc2nc(COC(=O)c3ccc(NC(=O)COc4ccccc4F)cc3)cc(=O)n12 | inactive
O=C(CCS(=O)(=O)c1cc(Br)cc2c1N(C(=O)C1CC1)CC2)Nc1ccc(Br)cc1F | inactive
CCCCCCSc1ccc([C@@H]2[C@@H]3C(=O)N(CC)C(=O)[C@@H]3[C@]3(C(=O)OC)CCCCN23)cc1OC | 56.2 µM (active)
COc1ccc(-c2ccc(CNCCCN3CCOCC3)o2)cc1Cl | inactive
O=S(=O)(c1ccc2nc(N3CCN(c4cccc(Cl)c4)CC3)ccc2c1)N1CCCCC1 | inactive
CC1CCCN(S(=O)(=O)c2ccc3[nH]c(=O)cc(C(=O)NCCc4ccc(Cl)cc4)c3c2)C1 (stereo not given) | inactive
COc1ccc(N2C(=O)CS(=O)(=O)C23C(=O)N(Cc2ccc(C)cc2)c2ccccc23)cc1Cl (stereo not given) | inactive
COc1cc(OC)c(C(=O)NCc2ccc3c(c2)OCO3)cc1OC | inactive
CC(=O)Nn1cc2c(=O)n(C)c(=O)n(C)c2c1 | inactive
COc1cccc(N=C2SC(C(=O)Nc3cccc(Cl)c3)CC(=O)N2C)c1 (stereo not given) | inactive
Cc1ccc(C(=O)N2c3ncnn3C3(CCCCC3)[C@@H]3CCCC[C@@H]32)cc1 | inactive

Structure (SMILES) | Potency
O=C(c1cc2ccccc2s1)N1CCN(c2ccccn2)CC1 | inactive
Cc1c(CNC2CCCCC2)c(C(=O)O)c(C)n1Cc1cccc(Cl)c1 | inactive
CCc1ccc(NC(=O)c2sc3nc4c(cc3c2N)CN(CC)CC4)cc1 | 56.2 µM (active)
COc1ccc(-c2noc(-c3ccc(N4CCN(c5ccccc5)CC4)c([N+](=O)[O-])c3)n2)cc1OC | inactive
CCN(C(=O)Cn1cc(S(=O)(=O)N2CCN(c3ccccc3F)CC2)c2ccccc2c1=O)c1ccc(C)c(C)c1 | inactive
CC1CCCC(C)N1C(=O)CN1CCN(c2nc(-c3ccc(F)cc3)cs2)CC1 (stereo not given) | 79.4 µM (active)
Oc1ccc(C2Nc3cccc4cccc(c34)N2)cc1 | 44.7 µM (active)
Cc1ccc(-n2c(C)cc(/C=C(\C#N)C(=O)NCC3CCCO3)c2C)cc1 (stereo not given) | 50.1 µM (active)
Cc1cc(C)c(OCC(=O)N(Cc2cccs2)C2CCS(=O)(=O)C2)c(C)c1 (stereo not given) | inactive
CCOC(=O)c1ccc(NC(=O)CSc2nc3c([nH]c4ccccc43)c(=O)n2C)cc1 | inactive
O=C(Nc1cccc(Cl)c1)c1csnn1 | inactive
CCOc1ccccc1C(=O)Nc1ccc2c(c1)N(C)C(=O)c1ccccc1S2 | inactive
CN(Cc1ccccc1)C(=O)CCS(=O)(=O)c1cc(Br)cc2c1N(C(=O)C1CC1)CC2 | inactive
CCOc1ccccc1NC(=O)Cn1nnc(C(=O)Nc2ccc(C)c(C)c2)c1N | inactive
CCc1ccc(N(CC)c2ncnc3nc[nH]c23)cc1 | inactive
Cc1cccc(Cn2c(CN3CCC(C(=O)NCc4ccccc4Cl)CC3)cc3ccccc32)c1 | inactive
CCN(CC)c1ccc(NC(=O)Cn2nc3c(cc2=O)CCCC3)c(C)c1 | inactive
CCOc1cccc(-c2nnc(SCC(=O)NC3CC3)n2C)c1 | inactive
CCOc1ccccc1CNC(=O)c1ccc(-n2c(C)cc3c2CCC(C)C3)cc1 (stereo not given) | inactive
Cc1ccccc1CN1C[C@@H]2C[C@@H](c3cn(C)nc3-c3ccccc3)N3CCC[C@@]23C1=O | 63.1 µM (active)
COc1ccccc1NC(=O)CSC1=Nc2ccccc2C2=NC(CC(=O)NCc3cccs3)C(=O)N12 (stereo not given) | inactive
CCN(CC)CCCN=Cc1c(O)n(-c2ccc(C)cc2)c(=O)c2ccccc12 | inactive
COCCNC(=O)Nc1ccc2nc(-c3ccco3)c(-c3ccco3)nc2c1 | 20 µM (active)
CCOc1cccc(NC(=O)CSc2ncc(-c3ccc(Cl)cc3)[nH]2)c1 | inactive
O=C(Nc1ccc(S(=O)(=O)Nc2ccccn2)cc1)c1ccccc1 | inactive

Structure (SMILES) | Potency
COc1cccc(CNC(=O)Cn2ncn3c(cc4ccccc43)c2=O)c1 | inactive
COc1ccc(-c2c(C)c3ccc(O)c(CN4CCCC4)c3oc2=O)cc1OC | inactive
Cc1cccc(CNC(=O)c2cnc3sc(N4CCCCC4)nn3c2=O)c1 | inactive
CCN1/C(=C/c2ccc3ccc(C)cc3[n+]2CC)Sc2ccccc21 | 89.1 µM (active)
COc1ccc(NCc2nnc(SCc3ccccc3)n2-c2ccc(OC)cc2)cc1 | 50.1 µM (active)
COc1ccc(CN2CCCC(C(=O)N3CCCCC3)C2)cc1 (stereo not given) | 79.4 µM (active)
Cc1[nH]c2ccc(C(=O)N3CCN(C)CC3)cc2c1C | 50.1 µM (active)
Cc1cc(=O)n(CC(=O)Nc2cccc([N+](=O)[O-])c2)c(-n2nc(C)cc2C)n1 | inactive
O=C(c1ccc(F)cc1)N1CCCC(C(=O)N2CCCCC2)C1 (stereo not given) | inactive
CCCNc1ncnc2c1c(-c1ccccc1)cn2-c1ccc(OCC)cc1 | inactive
Cc1c(NC(=O)CN(C)CC(=O)Nc2ccc(F)c(F)c2F)c(=O)n(-c2ccccc2)n1C | inactive
O=C(NC1=NCCS1)[C@H](Cc1ccccc1)N1C(=O)c2ccccc2C1=O | inactive
COc1cc(C2c3c(oc4ccccc4c3=O)C(=O)N2c2nc(C)c(C)s2)ccc1O (stereo not given) | inactive
CCOC(=O)C1CCN(C(=O)Nc2ccc(Cl)cc2)CC1 | inactive
O=C(Cn1ncn2nc(-c3cccs3)cc2c1=O)NCc1cccc(Br)c1 | inactive
CCC(=C/c1sc2ccc3ccccc3c2[n+]1C)/C=C1\Sc2ccc3ccccc3c2N1C | 50.1 µM (active)
Cc1cccc(Cc2c(C)nc3nc(SCc4ccccc4Cl)nn3c2C)c1 | inactive
CCC(=O)N1CCc2cc(S(=O)(=O)NC(C(=O)NCCc3ccc(C)cc3)C(C)C)ccc21 (stereo not given) | inactive
COCCNc1ncnc2c1c(-c1ccccc1)cn2-c1ccc(C)c(Cl)c1 | inactive
O=C(CCc1cn(Cc2ccc(F)cc2)c2ccccc12)NC1CCCCC1 | inactive
O=C(CC(=O)N/N=C\c1ccc(F)cc1)NCCc1ccccc1 | inactive
COC(=O)C(C)C1Sc2ccccc2NC1=O (stereo not given) | inactive
Cc1c(Cl)cccc1NC(=O)c1noc2c1CCCC2 | inactive
COc1ccc(N(C(=O)c2cccnc2)S(=O)(=O)c2ccc(OC)c(OC)c2)cc1 | inactive
FC(F)(F)c1cc(Nc2nc3ccccc3c3nncn23)ccc1Cl | inactive

Structure (SMILES) | Potency
CCN(C(=O)COC(=O)Cc1c(F)cccc1Cl)c1c(N)n(Cc2ccccc2)c(=O)[nH]c1=O | inactive
CC(C)(C)C(=O)OCc1nc(-c2ccc(O)c(O)c2)cs1 | 3.55 µM (active)
COc1ccc2c(c1)c(N1CCCC1=O)c(C(=O)Nc1ccccc1C(F)(F)F)n2C | inactive
CCOc1ccc(NC(=O)CSc2c3c(nc4ccccc24)CCCC3)cc1 | inactive
O=C(CN1C(=O)S/C(=C\c2ccccc2F)C1=O)NCCCn1ccnc1 | inactive
CC(C)Oc1ccc(NC(=O)c2cc3ccccc3o2)cc1 | inactive
O=C(/C=C/c1ccccc1)N1CCN(Cc2cc(=O)n3nc(-c4ccccc4F)sc3n2)CC1 | inactive
O=C(Nc1ccc(F)cc1F)c1ccc2c(=O)n3c(nc2c1)CCCCC3 | inactive
COc1ccc(-c2ccc(OC)c(C3C4C=CCC(C)C4C(=O)N3Cc3ccccc3)c2)cc1C (stereo not given) | inactive
CCN(CC)CCC(c1cc(OC)c(OC)c(OC)c1)c1c(OC)cc(OC)c2c(-c3ccccc3)cc(=O)oc12 (stereo not given) | inactive
Cc1cc(Br)ccc1NC(=O)Cn1cnc2sc(C)c(S(=O)(=O)N3CCN(C)CC3)c2c1=O | inactive
O=C(NCCN1C(=O)C2C3C=CC(C3)C2C1=O)Nc1ccccn1 (stereo not given) | inactive
COc1ccc(CC(=O)Nc2c(C(N)=O)oc3ccccc23)cc1 | inactive
COc1ccccc1OCc1nnc(SCC(N)=O)n1-c1ccccc1 | inactive
COC(=O)c1ccc(COc2ccc(/C=N/NC(=O)C(=O)Nc3ccc(OC)cc3)cc2OC)o1 | inactive
CCC(=O)N1c2ccccc2CC1C(=O)N1CCN(c2ccccc2)CC1 (stereo not given) | inactive
CCOc1ccc(N2C(=O)CN(c3cccc4ccccc34)C2=S)cc1 | inactive
Cc1cccc(N=Nc2c(C)[nH]n(-c3ccccc3)c2=O)c1 | 11.2 µM (active)
O=C(Nc1ccc(N2CCOCC2)cc1)c1ccc2c(c1)OCO2 | 20 µM (active)
S=c1[nH]nc(-c2ccc(Cl)cc2)n1CC1CCCO1 (stereo not given) | 8.91 µM (active)
Cc1cc(C)cc(NS(=O)(=O)c2ccc3[nH]cc(C(=O)N4CCCCC4)c(=O)c3c2)c1 | inactive
COC(=O)c1ccccc1NC(=O)c1ccc(COc2ccccc2Cl)o1 | inactive
Cc1ccc(NC(=O)c2ccc(CN3CC(=O)N4CCCCC4C3=O)cc2)c(Cl)c1 (stereo not given) | inactive
CCc1c(C)sc(NC(=O)C2c3ccccc3Oc3ccccc32)c1C(=O)OC(C)C | inactive
CC1CCCCN1S(=O)(=O)CCNC(=O)c1ccccc1 (stereo not given) | inactive
